Only some compounds are listed: those with a hit (about 2.8% of all), similar ones and a draw of the others.
Pol eta inh = blocks human DNA polymerase eta activity | recombinant Pol eta, fluorescent DNA replication assay | AID 588591 | actives 1.2% (n = 390,000) | Potency, µM (doses to about 114 µM), for inactives: at the highest dose activity change, negative = inhibition, most hits filed as inhibitors | Q9Y253; also: potency is read from the fitted curve at half-maximal effect; % is scaled to controls: 0 for no effect and ±100 for the full control effect
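Fluorescent replication assay: 50 nM final substrate added after a 15 min room-temperature compound preincubation with 10 nM enzyme. Signal taken at 0 min and again at 10 min.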
WRN helicase inh = WRN helicase (human) inhibition; Potency, µM (series often up to 114 µM), without a hit: at the top dose activity change, negative = inhibition, actives largely listed as inhibitors; AID 651768; actives 0.46% (n = 360,000); WRN helicase unwinding, fluorescent forked duplex, kinetic; also: potency is read from the fitted curve at half-maximal effect; % is scaled to controls: 0 for no effect and ±100 for the full control effect; nearly all actives have a fitted effect of over 55% in size
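WRN at 20 nM final was preincubated with compound for 15 min at room temperature; reaction started with 100 nM forked duplex oligonucleotide carrying fluorophore and quencher plus 2 mM ATP (final). Unwinding followed kinetically by red fluorescence (ex 525/em 598 nm).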
Pol kappa inh = inhibitors of human DNA polymerase kappa; Q9UBT6; purified Pol kappa, fluorescent DNA synthesis assay, 10 min; Potency, µM (top dose mostly 107 µM), inactives show at the top dose activity, negative = inhibition, actives largely listed as inhibitors; actives 0.53% (n = 400,000); AID 588579; also: potency is read from the fitted curve at half-maximal effect; % is scaled to controls: 0 for no effect and ±100 for the full control effect
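Kinetic fluorescence screen: compound preincubated 15 min RT with 10 nM enzyme; 50 nM substrate (final) initiates; reads at 0/10 min.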
Pol beta inh = inhibitors of human DNA polymerase beta; P06746; Pol beta primer extension/strand displacement, fluorescence kinetic; Potency, µM (series often up to 114 µM), inactives show at the top dose activity change, negative = inhibition, most hits filed as inhibitors; actives 1.3% (n = 340,000); AID 485314; also: potency is read from the fitted curve at half-maximal effect; % is scaled to controls: 0 for no effect and ±100 for the full control effect
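Enzyme-only controls used 10 nM Pol beta; buffer lacking enzyme served as negative control. Compound preincubated 15 min, then 50 nM substrate added; 0 and 10 min reads at room temperature.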
POLI inh = inhibitors of human DNA polymerase iota | Q9UNA4 | Pol iota fluorescent replication assay, 10 min | Potency, µM (doses to about 115 µM), without a hit: at the highest dose activity, negative = inhibition, actives largely listed as inhibitors | actives 1% (n = 390,000) | AID 588590; also: potency is read from the fitted curve at half-maximal effect
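Fluorescent replication assay read twice, at 0 min and 10 min after adding 50 nM (final) substrate. Enzyme (10 nM) and compounds were first incubated 15 min at room temperature; enzyme-free buffer wells were negative controls.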
PI5P4K alpha inh = blocks human PI5P4K alpha kinase activity; P48426; PI5P4Kalpha enzyme, ADP-Glo luminescence, 60 min; stronger effect = lower value; max response, %; actives 1.2% (n = 330,000); AID 652105; active = max response of -50% or lower; inconclusive = between -30% and -50%; inactive = -30% or higher; also: value at the top dose of about 77 µM; % is scaled to controls: 0 for no effect and ±100 for the full control effect
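ADP-Glo luminescence end-point read after a 60 min room-temperature kinase reaction of PI5P4Kalpha plus substrate, initiated with ATP at 5 microM final. Buffer: 0.038 M HEPES pH 7.4, EGTA, 0.1% CHAPS, 5% DMSO.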
PGK validate = validation of Trypanosoma brucei phosphoglycerate kinase inhibitors; actives 79% (n = 500); TbPGK coupled GAPDH assay, Kinase-Glo luminescence; shares compounds with Pol kappa inh; Potency, µM (titrated, usually from 57.5 µM), for the others: at the top dose activity change, negative = inhibition, hits mostly inhibitors; also: potency is read from the fitted curve at half-maximal effect; % is scaled to controls: 0 for no effect and ±100 for the full control effect; nearly all actives have a fitted effect of over 65% in size
POLI cherry-pick = Confirm cherry-picked inhibitors of human polymerase iota. shares compounds with Pol kappa inh. Pol iota primer extension, TAMRA/BHQ fluorescence. Potency, µM, actives largely listed as inhibitors. actives 77% (n = 1,500). AID 720496; also: potency is read from the fitted curve at half-maximal effect
* = called active by the depositor; ! = a repeat was not active; [ ] = another dose, or the depositor's remark. Unless noted, calls follow the shape of the dose curve; as a rule, active = well fitted curve in the direction sought with a large enough effect; inconclusive = small, poorly fitted or top-dose-only effect, or another doubt; inactive = no such curve, though single readings can be large; an effect the other way counts as inactive or inconclusive.

`Cc1ccc(-n2nc3ccc(NC(=S)NC(=O)/C=C/c4ccco4)cc3n2)cc1` gave Pol eta inh inconclusive, WRN helicase inh -17.7%, Pol kappa inh -7.7%, Pol beta inh -13.0%, POLI inh 14.0% and PI5P4K alpha inh inconclusive.
`Cc1ccc(NC(=O)C2CCCN(S(=O)(=O)c3cn(C(C)C)cn3)C2)c(C)c1` (stereo not given) gave Pol eta inh -6.7%, Pol kappa inh 0.5%[60.1 µM], Pol beta inh 27.5% and POLI inh 4.2%.
For N#CNc1nc(O)cc(=O)[nH]1 the results were Pol eta inh inconclusive, WRN helicase inh -34.7%, Pol kappa inh 79.4µM*, Pol beta inh -25.9%, POLI inh inconclusive, PI5P4K alpha inh -77.9* and PGK validate inconclusive.
`COc1ccc(-c2coc3c(C)c4oc(=O)c(CC(=O)O)c(C)c4cc23)cc1` gave Pol eta inh -13.3%, WRN helicase inh -14.0%, Pol kappa inh -0.8%, Pol beta inh -6.3%, POLI inh 116.7% and PI5P4K alpha inh -23.8.
`C#Cc1ccc(C(=O)NCc2ccc(N3CCCC3=O)cc2)cc1` gave Pol eta inh 15.8µM*, WRN helicase inh -13.2%[11.6 µM], Pol kappa inh inconclusive, Pol beta inh 17.8µM*, POLI inh inconclusive, PI5P4K alpha inh -27.7 and POLI cherry-pick 42.3*.
`Cc1ccc(NC(=O)CN2C(=O)S/C(=C/c3ccc(-c4cccc(C(=O)O)c4)o3)C2=O)cc1` gave Pol eta inh 5.62µM*, WRN helicase inh inconclusive, Pol kappa inh 31.6µM*, Pol beta inh 11.2µM*, POLI inh 25.1µM*, PI5P4K alpha inh inconclusive and PGK validate 11.6µM*.
For COc1ccc2c(c1)c1c(c(=O)n(CCc3ccccc3)c(=O)n1Cc1ccccc1)n2C the results were Pol eta inh -14.7%, Pol kappa inh 5.0%, Pol beta inh 13.9% and POLI inh 35.8%.
For CCOC(=O)c1nnn(-c2nc(N(C)C)nc(N(C)C)n2)c1C the results were Pol eta inh -7.3%, WRN helicase inh 9.3%, Pol kappa inh 8.1%, Pol beta inh 9.4%, POLI inh 85.2% and PI5P4K alpha inh -3.6.
`Cc1ccc(-n2ncc(C(=O)NCc3cccs3)c2C2CCN(C(=O)OC(C)(C)C)CC2)cc1C` gave Pol eta inh -19.0%, Pol kappa inh -0.7%, Pol beta inh -2.8% and POLI inh 22.9%.
`O=C(c1cc2ncc(Br)cn2n1)N1CCOCC1` gave Pol eta inh 0.6%, WRN helicase inh -5.6%, Pol kappa inh -3.9%, Pol beta inh 6.2% and POLI inh -4.3%.
CC1(C)C(=O)C=C[C@@]2(C)C1C=C[C@@]1(C)C2CC[C@@]2(C)C(c3ccoc3)OC(=O)C3OC312 (stereo not given in full) was read as Pol kappa inh -5.6%[60.1 µM].
For COc1ccc(-c2nc(-c3ccccn3)no2)cc1 the results were Pol eta inh -3.7%, WRN helicase inh -2.8%, Pol kappa inh 10.6%, Pol beta inh -1.4%, POLI inh 8.3%, PI5P4K alpha inh inconclusive and PGK validate 5.8µM*.
`CC1=C(C(=O)Nc2cccnc2)C(c2cccc(O)c2)n2nc(SCc3ccccc3)nc2N1` (stereo not given) gave Pol eta inh inconclusive, Pol kappa inh -6.3%[60.1 µM], Pol beta inh -18.3%, POLI inh 79.4µM* and POLI cherry-pick inconclusive.
CC1=C/C(=C(/c2cc(C)c(O)c(Br)c2)c2ccccc2S(=O)(=O)O)C=C(Br)C1=O was read as Pol eta inh 35.5µM*, WRN helicase inh inconclusive, Pol kappa inh inconclusive, Pol beta inh -26.7%, POLI inh inconclusive, PI5P4K alpha inh -65.0* and PGK validate 18.3µM*.
`Cc1ccsc1/C=C1\CCc2ccccc2C1=O` gave Pol eta inh 1.7%, WRN helicase inh -3.9%, Pol kappa inh -2.9%, Pol beta inh -25.7%, POLI inh 7.4%, PI5P4K alpha inh inconclusive and PGK validate 14.6µM*.
For CC(C)(C)NC(=O)NC(=O)CSc1nnc(COc2ccccc2Cl)o1 the results were Pol eta inh -15.8%, WRN helicase inh -11.3%, Pol kappa inh -3.7%, Pol beta inh -2.2%, POLI inh 0.6% and PI5P4K alpha inh 10.7.
Screening Cc1ccccc1C(=O)Nc1ccc2c(C#N)c3nc4ccccc4nc3n2c1 returned Pol eta inh 10µM*, WRN helicase inh 56.2µM*, Pol kappa inh -27.4%, Pol beta inh inconclusive, POLI inh 40.1%, PI5P4K alpha inh inconclusive and POLI cherry-pick inconclusive.
O=C(COc1ccccc1)NCC(c1cccs1)S(=O)(=O)c1ccc(Cl)cc1 (stereo not given) was read as Pol eta inh -13.0%, Pol kappa inh -8.9%[60.1 µM], Pol beta inh 17.8µM*, POLI inh -4.5% and PGK validate inconclusive.
Screening O=C1CCCc2c1cc(-c1ccccc1)n2-c1ccc(O)cc1 returned Pol eta inh -6.7%, WRN helicase inh 2.0%, Pol kappa inh -13.9%, Pol beta inh 39.1%, POLI inh -10.4% and PI5P4K alpha inh inconclusive.
Screening O=C(Nc1ccc(NC(=O)c2ccco2)c(Cl)c1)c1ccc2c(c1)OCCO2 returned Pol eta inh inconclusive, WRN helicase inh inconclusive, Pol kappa inh inconclusive, Pol beta inh inconclusive, POLI inh inconclusive, PI5P4K alpha inh 1.4 and POLI cherry-pick inconclusive.
`Cc1cc(C)c2c(N)c3cccc(C)c3nc2n1` gave Pol eta inh -18.7%, WRN helicase inh 0.2%, Pol kappa inh inconclusive, Pol beta inh 12.6µM*, POLI inh inconclusive, PI5P4K alpha inh -5.9 and POLI cherry-pick 33.6*.
CCOC(=O)c1cc(-c2ccc(OC)cc2)nn1-c1ccccc1C(=O)O was read as Pol eta inh -2.9%, WRN helicase inh -15.6%, Pol kappa inh -13.0%, Pol beta inh 3.16µM*, POLI inh -26.7%, PI5P4K alpha inh -17.7 and PGK validate inconclusive.
`O=C(CSc1nnc(COc2ccccc2Cl)o1)NC(=O)NCc1ccco1` gave Pol eta inh 50.1µM*, WRN helicase inh -7.7%[11.6 µM], Pol kappa inh inconclusive, Pol beta inh 14.1µM*, POLI inh 39.8µM*, PI5P4K alpha inh -74.8* and POLI cherry-pick 67*.
Screening CC(=O)Nc1sc2c(c1-c1nc3ccccc3s1)CCN(C(C)C)CC2 returned POLI cherry-pick 67*.
